Among all 5,500 compounds or so, about 2,000 (36%) were called active. Another 18% or so got no clear call; they are omitted. Rule as the data show it: active = normalized growth mostly below about 0.91 (no sharp cut-off); inconclusive = no clear call, values can overlap the other calls; inactive = mostly above about 0.92. The list shows a part of the results.
Assay: chemical genetic growth profiling, strain panel (AID 1159580);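 also: tested at 20 µM; growth read once vehicle control cultures reached saturation at 30 °C; 1 = growth at the plate median or of vehicle wells; lower values mean less growth of the strain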
Settings: S. cerevisiae deletion strains, growth OD
[1] = locus YAR019C, strain CDC15, stronger effect = lower value
[2] = locus YBL105C, strain PKC1, stronger effect = lower value
[3] = locus YBR135W, strain CKS1, stronger effect = lower value
[4] = locus YBR136W, strain MEC1, stronger effect = lower value
[5] = locus YBR160W, strain CDC28, stronger effect = lower value
[6] = locus YDL017W, strain CDC7, stronger effect = lower value
[7] = locus YDL028C, strain MPS1, stronger effect = lower value
[8] = locus YDL101C, strain DUN1, stronger effect = lower value
[9] = locus YDL108W, strain KIN28, stronger effect = lower value
[10] = locus YDL132W, strain cdc53, stronger effect = lower value
[11] = locus YDL214C, strain PRR2, stronger effect = lower value
[12] = locus YDR052C, strain DBF4, stronger effect = lower value
[13] = locus YDR054C, strain cdc34, stronger effect = lower value
[14] = locus YDR226W, strain ADK1, stronger effect = lower value
[15] = locus YDR477W, strain SNF1, stronger effect = lower value
[16] = locus YER123W, strain YCK3, stronger effect = lower value
[17] = locus YER133W, strain GLC7, stronger effect = lower value
[18] = locus YFL009W, strain cdc4, stronger effect = lower value
[19] = locus YFL029C, strain CAK1, stronger effect = lower value
[20] = locus YFR003C, strain YPI1, stronger effect = lower value
[21] = locus YFR019W, strain FAB1, stronger effect = lower value
[22] = locus YFR028C, strain CDC14, stronger effect = lower value
[23] = locus YGR040W, strain KSS1, stronger effect = lower value
[24] = locus YGR052W, strain FMP48, stronger effect = lower value
[25] = locus YGR092W, strain DBF2, stronger effect = lower value
[26] = locus YHR030C, strain SLT2, stronger effect = lower value
[27] = locus YHR079C, strain IRE1, stronger effect = lower value
[28] = locus YHR082C, strain KSP1, stronger effect = lower value
[29] = locus YHR205W, strain SCH9, stronger effect = lower value
[30] = locus YIL147C, strain SLN1, stronger effect = lower value
[31] = locus YJL095W, strain BCK1, stronger effect = lower value
[32] = locus YJL128C, strain PBS2, stronger effect = lower value
[33] = locus YJL157C, strain FAR1, stronger effect = lower value
[34] = locus YJR016C, strain ILV3, stronger effect = lower value
[35] = locus YJR066W, strain TOR1 (second series), stronger effect = lower value
[36] = locus YJR066W, strain TOR1, stronger effect = lower value
[37] = locus YKL048C, strain ELM1, stronger effect = lower value
[38] = locus YKL067W, strain YNK1, stronger effect = lower value
[39] = locus YKL101W, strain HSL1, stronger effect = lower value
[40] = locus YKL193C, strain SDS22, stronger effect = lower value
[41] = locus YKL203C, strain TOR2, stronger effect = lower value
[42] = locus YLR113W, strain HOG1, stronger effect = lower value
[43] = locus YLR133W, strain CKI1, stronger effect = lower value
[44] = locus YLR403W, strain SFP1, stronger effect = lower value
[45] = locus YML070W, strain DAK1, stronger effect = lower value
[46] = locus YMR001C, strain CDC5, stronger effect = lower value
[47] = locus YMR205C, strain PFK2 (second series), stronger effect = lower value
[48] = locus YMR277W, strain FCP1, stronger effect = lower value
[49] = locus YNL006W, strain LST8, stronger effect = lower value
[50] = locus YNL020C, strain ARK1, stronger effect = lower value
[51] = locus YNL161W, strain CBK1, stronger effect = lower value
[52] = locus YNL183C, strain NPR1, stronger effect = lower value
[53] = locus YNL207W, strain RIO2, stronger effect = lower value
[54] = locus YNL222W, strain SSU72, stronger effect = lower value
[55] = locus YNL307C, strain MCK1 (second series), stronger effect = lower value
[56] = locus YOL078W, strain AVO1, stronger effect = lower value
[57] = locus YOL136C, strain PFK27, stronger effect = lower value
[58] = locus YOR061W, strain CKA2, stronger effect = lower value
[59] = locus YOR119C, strain RIO1, stronger effect = lower value
[60] = locus YOR231W, strain MKK1, stronger effect = lower value
[61] = locus YOR329C, strain SCD5, stronger effect = lower value
[62] = locus YPL031C, strain PHO85, stronger effect = lower value
[63] = locus YPL153C, strain RAD53, stronger effect = lower value
[64] = locus YPL204W, strain HRR25, stronger effect = lower value
[65] = locus YPL209C, strain IPL1, stronger effect = lower value
[66] = locus YPL256C, strain CLN2, stronger effect = lower value
[67] = locus YPR025C, strain CCL1, stronger effect = lower value
[68] = locus YPR106W, strain ISR1, stronger effect = lower value
[69] = locus YPR111W, strain DBF20, stronger effect = lower value
[70] = strain NNK1, stronger effect = lower value
[71] = strain TSCII, stronger effect = lower value

Measured: normalized growth

CCCCOC(=O)NS(=O)(=O)c1sc(CC(C)C)cc1-c1ccc(Cn2c(CC)nc3c(C)cc(C)nc32)cc1
inactive: locus YAL013W, strain DEP1, stronger effect = lower value 1 | locus YAL040C, strain CLN3, stronger effect = lower value 1.01 | locus YCL061C, strain MRC1 (second series), stronger effect = lower value 0.999 | locus YDR150W, strain NUM1, stronger effect = lower value 1.01 | locus YDR363W, strain ESC2, stronger effect = lower value 0.988 | locus YER002W, strain NOP16, stronger effect = lower value 0.997 | locus YJR075W, strain HOC1, stronger effect = lower value 0.999 | locus YNL128W, strain TEP1, stronger effect = lower value 1 | locus YNL153C, strain GIM3, stronger effect = lower value 0.923 | locus YNL175C, strain NOP13, stronger effect = lower value 1 | locus YNL197C, strain WHI3, stronger effect = lower value 1 | locus YNL224C, strain SQS1, stronger effect = lower value 0.98 | locus YOR083W, strain WHI5 (second series), stronger effect = lower value 0.919

O=C(NNC(=S)Nc1ccc(Cl)cc1)c1ncc(C(F)(F)F)cc1Cl
inactive: [1] 0.968 | [2] 0.99 | [3] 0.992 | [4] 0.985 | [5] 0.994 | [6] 0.989 | [7] 0.988 | [8] 0.985 | [9] 0.986 | [10] 0.966 | [11] 0.956 | [12] 0.991 | [13] 0.961 | [14] 0.982 | [15] 0.935 | [16] 0.863 | [17] 0.94 | [18] 0.975 | [19] 0.973 | [20] 0.991 | [21] 1 | [22] 0.984 | [23] 0.929 | [24] 0.942 | [25] 0.755 | [26] 0.901 | [27] 0.768 | [28] 1.08 | [29] 0.981 | [30] 0.972 | [31] 0.791 | [32] 0.971 | [33] 0.912 | [34] 0.974 | [35] 0.885 | [36] 1.01 | [37] 0.986 | [38] 0.95 | [39] 0.926 | [40] 0.984 | [41] 1.01 | [42] 0.886 | [43] 0.932 | [44] 0.91 | [45] 0.93 | [46] 0.986 | [47] 0.956 | [48] 0.966 | [49] 0.991 | [50] 0.929 | [51] 0.981 | [52] 0.854 | [53] 0.973 | [54] 0.979 | [55] 0.912 | [56] 0.972 | [57] 0.939 | [58] 0.925 | [59] 0.962 | [60] 0.843 | [61] 0.99 | [62] 0.901 | [63] 0.882 | [64] 0.86 | [65] 0.992 | [66] 0.875 | [67] 0.98 | [68] 0.987 | [69] 0.987 | [70] 0.995 | [71] 0.968

CC(C)(C)c1ccc(C(=O)NNC(=S)Nc2ccc(Cl)cc2)cc1
active: [26] 0.731 | [66] 0.839
inactive: [1] 0.958 | [2] 0.978 | [3] 0.972 | [4] 0.974 | [5] 0.965 | [6] 0.983 | [7] 0.936 | [8] 0.978 | [9] 0.96 | [10] 0.971 | [11] 0.932 | [12] 0.986 | [13] 0.968 | [14] 0.954 | [15] 0.931 | [16] 0.895 | [17] 0.949 | [18] 0.937 | [19] 0.96 | [20] 0.98 | [21] 0.98 | [22] 0.957 | [23] 0.939 | [24] 0.974 | [25] 0.862 | [27] 0.916 | [28] 0.984 | [29] 0.904 | [30] 0.973 | [31] 0.898 | [32] 0.93 | [33] 0.953 | [34] 0.986 | [35] 0.845 | [36] 0.903 | [37] 0.996 | [38] 0.909 | [39] 0.91 | [40] 0.97 | [41] 1.01 | [42] 0.878 | [43] 0.938 | [44] 0.96 | [45] 0.921 | [46] 0.953 | [47] 0.933 | [48] 0.949 | [49] 0.981 | [50] 0.933 | [51] 0.986 | [52] 0.962 | [53] 0.971 | [54] 0.976 | [55] 0.896 | [56] 0.97 | [57] 0.919 | [58] 0.969 | [59] 0.964 | [60] 0.916 | [61] 0.983 | [62] 0.927 | [63] 0.873 | [64] 0.907 | [65] 0.968 | [67] 0.979 | [68] 0.984 | [69] 0.927 | [70] 0.997 | [71] 0.974
